{"source": "paper PMC4242493", "about": "“Sequence specificity incompletely defines the genome-wide occupancy of Myc”", "note": "Whole data set: some 33,000 sequences, median “normalized occupancy” near 0.075, cut for the highest 2% near 0.095. The sample as a whole holds a higher share of the highest values than the screen did.", "data": [{"biological_target": "MaxL homodimer (Homo sapiens, UniProt P61244 1-160)", "sequence (P61244 whole entry)": "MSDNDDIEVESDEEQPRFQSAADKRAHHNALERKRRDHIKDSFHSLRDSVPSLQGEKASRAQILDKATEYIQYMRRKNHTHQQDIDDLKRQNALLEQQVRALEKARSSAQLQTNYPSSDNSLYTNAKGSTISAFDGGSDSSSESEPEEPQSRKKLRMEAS", "experiment": "universal protein-binding microarray (PBM); PBS-based mixture, 10 nM His-tagged protein dimer, 2% milk, 200 ng/uL BSA, 50 ng/uL salmon testes DNA, 0.02% TX-100; detection with Alexa 488 anti-His antibody;; high values mean tight binding", "conditions": "protein: recombinant; tags: C-terminal His-tag (pET21a); chain copies: 2; dsDNA, one strand shown", "in_short": "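Arrays of the 'all 10-mer' universal design (Agilent 4 x 44 K) were exposed to 10 nM His-tagged protein dimer, stained with 10 ng/μL fluorophore-conjugated anti-His antibody and read on a GenePix 4400A to give a fluorescence intensity for each 8-mer. Binding occupancy is each intensity divided by the highest-ranked intensity.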", "units": {"binding signal": "normalized occupancy"}, "values": [{"sequence": "ACACGAAT", "binding signal": 0.0776}, {"sequence": "CGTACACG", "binding signal": 0.0971}, {"sequence": "AGATGCAG", "binding signal": 0.0757}, {"sequence": "CATTAAGA", "binding signal": 0.0765}, {"sequence": "GGAGCCAA", "binding signal": 0.0767}, {"sequence": "CACGCAGC", "binding signal": 0.085}, {"sequence": "GGCATACA", "binding signal": 0.0776}, {"sequence": "AGCACGAG", "binding signal": 0.0964}, {"sequence": "CGACGTGC", "binding signal": 0.083}, {"sequence": "GAGCTATA", "binding signal": 0.0729}, {"sequence": "TAATTGCA", "binding signal": 0.0767}, {"sequence": "AGCGTGTG", "binding signal": 0.0954}, {"sequence": "CAGAACTA", "binding signal": 0.0728}, {"sequence": "ACACGTCT", "binding signal": 0.0781}, {"sequence": "AAGGTGCG", "binding signal": 0.077}, {"sequence": "AGATGCTA", "binding signal": 0.0746}, {"sequence": "ACGGCGTG", "binding signal": 0.0958}, {"sequence": "CCATATGG", "binding signal": 0.123}, {"sequence": "GCAAGCCA", "binding signal": 0.0722}, {"sequence": "ATCCACGG", "binding signal": 0.0796}, {"sequence": "CCGTGGGA", "binding signal": 0.0775}, {"sequence": "ATTCAGCA", "binding signal": 0.0725}, {"sequence": "CCATGTTA", "binding signal": 0.0847}, {"sequence": "GAGGCCCC", "binding signal": 0.0733}, {"sequence": "AACTTGCC", "binding signal": 0.0757}, {"sequence": "ATATATGC", "binding signal": 0.0867}, {"sequence": "ACAGGTGA", "binding signal": 0.084}, {"sequence": "CGCATCCC", "binding signal": 0.0821}, {"sequence": "ACCAAGCG", "binding signal": 0.0722}, {"sequence": "CAGCATGC", "binding signal": 0.126}, {"sequence": "CCGTGAGG", "binding signal": 0.0784}, {"sequence": "GGCATGCA", "binding signal": 0.109}, {"sequence": "ACCATGCC", "binding signal": 0.0954}, {"sequence": "GACATGAC", "binding signal": 0.0811}, {"sequence": "CACATATG", "binding signal": 0.095}, {"sequence": "ACGTCTTG", "binding signal": 0.0724}, {"sequence": "ACCGTGGA", "binding signal": 0.0797}, {"sequence": "CGCTCACC", "binding signal": 0.0763}, {"sequence": "CCACATCA", "binding signal": 0.0798}, {"sequence": "ACTGGCCT", "binding signal": 0.073}, {"sequence": "AACGTCCA", "binding signal": 0.0778}, {"sequence": "ATGTGGCG", "binding signal": 0.0879}, {"sequence": "CGTGACCC", "binding signal": 0.0843}, {"sequence": "TACATGAA", "binding signal": 0.0793}, {"sequence": "GAGGCAGA", "binding signal": 0.0719}, {"sequence": "CCACCATC", "binding signal": 0.0768}, {"sequence": "AATGAGGG", "binding signal": 0.0862}, {"sequence": "ATGACATG", "binding signal": 0.0993}, {"sequence": "ACGGATGC", "binding signal": 0.0722}, {"sequence": "CCACGTAG", "binding signal": 0.0817}, {"sequence": "CAGAAGAC", "binding signal": 0.0718}, {"sequence": "ATCGTGGG", "binding signal": 0.0895}, {"sequence": "AGTATCAA", "binding signal": 0.0766}, {"sequence": "AACTGTAC", "binding signal": 0.0732}, {"sequence": "CACGCGCC", "binding signal": 0.116}, {"sequence": "AAGTGCAC", "binding signal": 0.0774}, {"sequence": "CACGTGGC", "binding signal": 0.837}, {"sequence": "CTTCTTTA", "binding signal": 0.075}, {"sequence": "ACGCGCGT", "binding signal": 0.0896}, {"sequence": "AGGCGTCG", "binding signal": 0.0733}, {"sequence": "CCTTTATA", "binding signal": 0.0822}, {"sequence": "AACACGTA", "binding signal": 0.083}, {"sequence": "TGGCTAAA", "binding signal": 0.074}, {"sequence": "ACGTGGCA", "binding signal": 0.106}, {"sequence": "AGGCATCC", "binding signal": 0.0757}, {"sequence": "ACACACAC", "binding signal": 0.0915}, {"sequence": "ATTGCGCG", "binding signal": 0.0747}, {"sequence": "AACGAGGC", "binding signal": 0.0809}, {"sequence": "ACATGCAG", "binding signal": 0.097}, {"sequence": "GATGCGTA", "binding signal": 0.0807}, {"sequence": "GACATTTA", "binding signal": 0.0853}, {"sequence": "ACGTGTGA", "binding signal": 0.105}, {"sequence": "CCATATGA", "binding signal": 0.0926}, {"sequence": "ACGTGGGG", "binding signal": 0.0991}, {"sequence": "GGGTGGAC", "binding signal": 0.0796}, {"sequence": "AAGGTGGA", "binding signal": 0.0747}, {"sequence": "ATGTGCGG", "binding signal": 0.104}, {"sequence": "CACGAATG", "binding signal": 0.0777}, {"sequence": "CTAGCTAC", "binding signal": 0.0765}, {"sequence": "AAGCGTGT", "binding signal": 0.0967}, {"sequence": "ACCCACCG", "binding signal": 0.0804}, {"sequence": "AATATGGG", "binding signal": 0.0882}, {"sequence": "AAATGCGC", "binding signal": 0.0749}, {"sequence": "AACGTACT", "binding signal": 0.0746}, {"sequence": "CTGCGGCA", "binding signal": 0.0732}, {"sequence": "ACCAAGCA", "binding signal": 0.081}, {"sequence": "GCGTGAGC", "binding signal": 0.091}, {"sequence": "ACTAAGTC", "binding signal": 0.0734}, {"sequence": "TCAGACGA", "binding signal": 0.0739}, {"sequence": "CCTCGTTC", "binding signal": 0.0806}, {"sequence": "CACCTGAC", "binding signal": 0.0973}, {"sequence": "AATCGAAA", "binding signal": 0.0785}, {"sequence": "ACGATTTC", "binding signal": 0.0741}, {"sequence": "CACCACGG", "binding signal": 0.0774}, {"sequence": "CAAGGGGC", "binding signal": 0.0772}, {"sequence": "AACGTGCG", "binding signal": 0.108}, {"sequence": "AACGTGTC", "binding signal": 0.101}, {"sequence": "ACGGCGTA", "binding signal": 0.0728}, {"sequence": "CGGCAAGC", "binding signal": 0.0718}, {"sequence": "GGTAACGA", "binding signal": 0.0778}, {"sequence": "CAAGTGGC", "binding signal": 0.0744}, {"sequence": "TAACATGA", "binding signal": 0.0906}, {"sequence": "CCCATGGC", "binding signal": 0.0849}, {"sequence": "CCGTGTTA", "binding signal": 0.0848}, {"sequence": "CATGTGGG", "binding signal": 0.144}, {"sequence": "AATGCATT", "binding signal": 0.0797}, {"sequence": "AACCACGG", "binding signal": 0.0843}, {"sequence": "GATGTGCA", "binding signal": 0.0814}, {"sequence": "ACCCACGT", "binding signal": 0.0984}, {"sequence": "AGCAATTC", "binding signal": 0.0722}, {"sequence": "AAGCACTA", "binding signal": 0.0755}, {"sequence": "ATAGCGAA", "binding signal": 0.0727}, {"sequence": "CTATTGTC", "binding signal": 0.079}, {"sequence": "CCATGCTC", "binding signal": 0.0989}, {"sequence": "CCGTGTGC", "binding signal": 0.0858}, {"sequence": "AGACAGAA", "binding signal": 0.0751}, {"sequence": "ATGGACGG", "binding signal": 0.0788}, {"sequence": "GATTGCAC", "binding signal": 0.0761}, {"sequence": "ATAGGGAT", "binding signal": 0.0812}, {"sequence": "GTAGGCTA", "binding signal": 0.0748}, {"sequence": "CCAATCTA", "binding signal": 0.073}, {"sequence": "ACACGATC", "binding signal": 0.0822}, {"sequence": "ACCCACGC", "binding signal": 0.105}, {"sequence": "ACGTGGTA", "binding signal": 0.115}, {"sequence": "CTGTGATA", "binding signal": 0.0741}, {"sequence": "GACCACGA", "binding signal": 0.0865}, {"sequence": "ACCGCATC", "binding signal": 0.0749}, {"sequence": "GTGGACCA", "binding signal": 0.0775}, {"sequence": "ACTTTGAA", "binding signal": 0.0759}, {"sequence": "CCTGCACG", "binding signal": 0.0845}, {"sequence": "GTGTTAAA", "binding signal": 0.0743}, {"sequence": "ACCTGATG", "binding signal": 0.0825}, {"sequence": "ACCGTAAC", "binding signal": 0.0752}, {"sequence": "CCCATGAC", "binding signal": 0.0853}, {"sequence": "AGGCGTGG", "binding signal": 0.098}, {"sequence": "GTGAATAA", "binding signal": 0.0848}, {"sequence": "CATGCCCA", "binding signal": 0.0953}, {"sequence": "CTATGCTC", "binding signal": 0.0822}, {"sequence": "CGCATCCG", "binding signal": 0.0736}, {"sequence": "GTCATGGA", "binding signal": 0.0831}, {"sequence": "GCACATAC", "binding signal": 0.0803}, {"sequence": "GCTACGAC", "binding signal": 0.078}, {"sequence": "ATCATATC", "binding signal": 0.0861}, {"sequence": "ACATGATC", "binding signal": 0.101}, {"sequence": "CCACCGAA", "binding signal": 0.0733}, {"sequence": "TACTACGA", "binding signal": 0.0764}, {"sequence": "ACCACCTC", "binding signal": 0.0834}, {"sequence": "AAGCATCT", "binding signal": 0.0778}, {"sequence": "GGGCGTGA", "binding signal": 0.0932}, {"sequence": "AGGGTCAC", "binding signal": 0.0776}, {"sequence": "AACGCTTA", "binding signal": 0.0733}, {"sequence": "AAGTGGAT", "binding signal": 0.0727}, {"sequence": "AATCACGA", "binding signal": 0.0856}, {"sequence": "GCCTGGCA", "binding signal": 0.0722}, {"sequence": "AGAGTGAC", "binding signal": 0.0747}, {"sequence": "AGACACAT", "binding signal": 0.0849}, {"sequence": "CGGTAGCA", "binding signal": 0.0827}, {"sequence": "AAGTTAGA", "binding signal": 0.0733}, {"sequence": "AGGTGGAT", "binding signal": 0.08}, {"sequence": "TATGCCGA", "binding signal": 0.0757}, {"sequence": "AAGCAACG", "binding signal": 0.0753}, {"sequence": "GTGGACGA", "binding signal": 0.0753}, {"sequence": "CCTGCAGG", "binding signal": 0.074}, {"sequence": "ACATGGTG", "binding signal": 0.0914}, {"sequence": "CACGCTGG", "binding signal": 0.113}, {"sequence": "ATCTCGTA", "binding signal": 0.0765}, {"sequence": "GTTTGTGA", "binding signal": 0.0718}, {"sequence": "CATGCATA", "binding signal": 0.0989}, {"sequence": "ATAATGCC", "binding signal": 0.0813}, {"sequence": "GCAACACA", "binding signal": 0.0795}, {"sequence": "GGCTAGCA", "binding signal": 0.0747}, {"sequence": "CCGCACGC", "binding signal": 0.0999}, {"sequence": "CGTGTGTC", "binding signal": 0.0936}, {"sequence": "AACATGAA", "binding signal": 0.0878}]}]}
